Data from PubChem BioAssay (Tox21).
“And” between values parts separate entries of the source, which are not always exact repeats. Identical values can stand only once. Results filed as inconclusive are left out. Where a call stands in place of a potency, no number is given. A structure can be active in one record and inactive in another. The source made the active and inactive calls. Unless noted, calls follow the shape of the dose curve; as a rule, active = well fitted curve in the direction sought with a large enough effect in the repeat runs; inconclusive = weak or mixed curves; inactive = no such curve, though single readings can be large; an effect the other way counts as inactive or inconclusive.

Legend:
[1] = qHTS assay for small molecules that induce genotoxicity in human embryonic kidney cells expressing luciferase-tagged ATAD5 (AID 651632); also: nearly all actives have a fitted effect of over 15% in size; also: potency is read from the fitted curve at half-maximal effect
Outline: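 Genotoxicity read-out via ATAD5-luciferase: HEK293T cells, 16 hr compound incubation at 37C, Amplite detection.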

[2] = qHTS assay for small molecule agonists of the p53 signaling pathway - cell viability (AID 651633; calls by dose curve; also: nearly all actives have a fitted effect of over 30% in size; also: potency is read from the fitted curve at half-maximal effect)
Outline: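 p53RE-bla cells were treated with compound for 16 hours at 37 C. Cytotoxicity was then measured as CellTiter-Glo luminescence after 30 min at room temperature.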

[3] = qHTS assay for small molecules that induce genotoxicity in human embryonic kidney cells expressing luciferase-tagged ATAD5 - cell viability (AID 651634; calls by dose curve; also: nearly all actives have a fitted effect of over 25% in size; also: potency is read from the fitted curve at half-maximal effect)
Outline: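 Live-cell protease activity (CellTiter-Fluor, fluorescence) indicates viability. HEK293T cells with luciferase-tagged ATAD5; 15.5 hr compound treatment at 37C.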

[4] = qHTS assay for small molecule disruptors of the mitochondrial membrane potential - cell viability (AID 720634; calls by dose curve; also: nearly all actives have a fitted effect of over 20% in size; also: potency is read from the fitted curve at half-maximal effect)
Outline: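 Human hepatoma HepG2 cells were treated for 1 hr with test chemicals, then given m-MPI dye and CellTiter-Glo. Cell viability reflects luminescence proportional to cellular ATP.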

[5] = qHTS assay to test for compound auto fluorescence at 590 nm (red) in HepG2 cells (AID 720674)
Outline: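 Fluorescence at 590 nm emission following 540 nm excitation was recorded from HepG2 wells one hour after compound transfer, with DMSO-only wells as vehicle and Rose Bengal sodium equivalency as the scale.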

[6] = qHTS assay to test for compound auto fluorescence at 535 nm (green) in HepG2 cells (AID 720675)
[7] = qHTS assay to test for compound auto fluorescence at 460 nm (blue) in HEK293 cells (AID 720678)
Outline: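 Measured: blue fluorescence (Ex 405/Em 460 nm) of compound-treated HEK293 cells, incubated overnight at 37C with 5% CO2 and scaled to triamterene equivalents.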

[8] = qHTS assay to test for compound auto fluorescence at 590 nm (red) in HEK293 cells (AID 720679)
Outline: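 Using HEK293 cells at 2,000 per well, the screen added 23 nL of each compound after cell attachment and incubated overnight (37C, 5% CO2). The plate reader then captured red-label fluorescence, Ex/Em 540/590nm.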

[9] = qHTS assay to test for compound auto fluorescence at 535 nm (green) in HEK293 cells (AID 720680)
[10] = qHTS assay to test for compound auto fluorescence at 460 nm (blue) in HEK293 cell free culture (AID 720681)
Outline: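 Compounds were added to cell-free DMEM with 10% FBS and fluorescence read directly. The blue channel used 405 nm excitation and 460 nm emission, with triamterene as the reference fluorophore.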

[11] = qHTS assay to test for compound auto fluorescence at 535 nm (green) in HEK293 cell free culture (AID 720682)
Outline: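 Using fluorescein as calibrant, autofluorescence was quantified at 485/535 nm in cell-free DMEM containing 10% FBS after pintool addition of compound or vehicle.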

[12] = qHTS assay to test for compound auto fluorescence at 590 nm (red) in HEK293 cell free culture (AID 720683)
Outline: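 Cell-free wells of DMEM with 10% FBS received compound, and intrinsic fluorescence was read at excitation/emission 540/590 nm. Values expressed as equivalence to Rose Bengal sodium.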

[13] = qHTS assay to test for compound auto fluorescence at 590 nm (red) in HepG2 cell free culture (AID 720684)
Outline: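 Compound was pinned into wells holding MEM with 10% FBS and no cells, and red fluorescence was read at Ex/Em 540/590 nm. Signal is expressed as auto fluorescence equivalency relative to Rose Bengal sodium.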

[14] = qHTS assay to test for compound auto fluorescence at 460 nm (blue) in HepG2 cell free culture (AID 720685)
Outline: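 Compound (23 nL) or DMSO pinned into cell-free MEM with 10% FBS; blue fluorescence read at 405/460 nm excitation/emission, expressed as auto-fluorescence equivalency to triamterene.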

[15] = qHTS assay to test for compound auto fluorescence at 535 nm (green) in HepG2 cell free culture (AID 720686)
[16] = qHTS assay to test for compound auto fluorescence at 460 nm (blue) in HepG2 cells (AID 720687)
Outline: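 HepG2 cells in MEM with 10% FBS, attached overnight at 37 C, were exposed to compound or DMSO for 1 hr at 37 C, 5% CO2. Blue fluorescence was read at 405/460 nm, with triamterene as reference fluorophore.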

[17] = qHTS assay for small molecule disruptors of the mitochondrial membrane potential (AID 720635); also: potency is read from the fitted curve at half-maximal effect
Outline: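 HepG2 cells exposed to compound 1 hr at 37C, then Mito-MPS dye 30 min. Ratio read of aggregate (540/590 nm) versus monomer (490/535 nm) fluorescence.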

[18] = molecular target: Glucocorticoid receptor (Homo sapiens) (UniProt P04150); experiment: qHTS assay to identify small molecule antagonists of the glucocorticoid receptor (GR) signaling pathway (AID 720692; active = well fitted inhibition curve with a large enough effect in the signal ratio in the repeat runs, not every such curve was filed as active; the % refers to the signal ratio)
Outline: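 Fluorescence from cleaved LiveBLAzer B/G FRET substrate reports GRE-driven beta-lactamase in HeLa cells; compounds are tested against 5 nM dexamethasone (final) over 18 h at 37 C, substrate incubation 2 h at room temperature.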

Chain of Glucocorticoid receptor (Homo sapiens) (P04150 whole entry, looked up): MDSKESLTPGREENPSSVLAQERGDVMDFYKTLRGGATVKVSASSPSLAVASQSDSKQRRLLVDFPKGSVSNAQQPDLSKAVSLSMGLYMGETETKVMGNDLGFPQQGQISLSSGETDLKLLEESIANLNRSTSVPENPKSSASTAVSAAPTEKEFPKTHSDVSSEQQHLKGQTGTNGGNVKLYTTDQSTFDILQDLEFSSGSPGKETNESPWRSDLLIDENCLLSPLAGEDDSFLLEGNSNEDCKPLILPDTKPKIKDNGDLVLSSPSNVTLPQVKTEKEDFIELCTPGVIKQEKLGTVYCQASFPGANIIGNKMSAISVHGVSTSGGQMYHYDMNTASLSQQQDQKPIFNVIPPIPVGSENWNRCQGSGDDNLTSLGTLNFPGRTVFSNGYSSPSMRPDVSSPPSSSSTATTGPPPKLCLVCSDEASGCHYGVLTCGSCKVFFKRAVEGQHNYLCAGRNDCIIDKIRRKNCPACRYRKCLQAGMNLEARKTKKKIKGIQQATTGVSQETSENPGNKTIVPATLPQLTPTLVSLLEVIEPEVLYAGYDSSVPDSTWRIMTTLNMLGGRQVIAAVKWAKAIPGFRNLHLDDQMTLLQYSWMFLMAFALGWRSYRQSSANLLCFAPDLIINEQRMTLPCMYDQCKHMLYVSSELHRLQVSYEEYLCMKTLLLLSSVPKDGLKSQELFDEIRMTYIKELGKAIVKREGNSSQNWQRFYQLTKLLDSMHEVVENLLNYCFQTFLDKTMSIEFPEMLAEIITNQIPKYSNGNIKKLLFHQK

SMILES | Potency [1] | Potency [2] | Potency [3] | Potency [4] | Potency [5] | Potency [6] | Potency [7] | Potency [8] | outcome [9] | Potency [10] | outcome [11] | Potency [12] | Potency [13] | Potency [14] | Potency [15] | Potency [16] | Potency [17] | Potency [18]
COc1ccc(CN2CCN(C(c3ccc(F)cc3)c3ccc(F)cc3)CC2)c(OC)c1OC | inactive | 26.6 µM (active) | 21.1 µM (active) | inactive | inactive | inactive | inactive | inactive | inactive | inactive | inactive | inactive | inactive | inactive | inactive | inactive |  | 
NNC(=O)c1cccc(C(=O)NN)c1 | inactive | inactive | inactive | inactive |  | inactive | inactive | inactive | inactive | inactive | inactive | inactive | inactive | inactive | inactive | inactive |  | 
Cc1cc(O)c(C(C)(C)C)cc1Sc1cc(C(C)(C)C)c(O)cc1C | inactive | 13.7 µM (active) | 54.4 µM (active) | 61 µM (active) | inactive | inactive |  |  | inactive | inactive | inactive | inactive | inactive | inactive | inactive | inactive | 0.768 µM (active) | 
CCN(C(=O)c1cc(C)cc(OC[C@H](C)Nc2ccncc2)c1)C(C)C | inactive | inactive | inactive | inactive |  | inactive | inactive |  | inactive | inactive | inactive | inactive | inactive | inactive | inactive | inactive |  | inactive
CCCCN(CCCC)c1ccc(C(=O)c2ccccc2C(=O)O)c(O)c1 | inactive | 17.4 µM (active) | inactive | inactive | inactive | inactive | inactive |  | inactive | inactive | inactive | inactive | inactive | inactive | inactive | inactive |  | 
COc1cc(/C=C/C(=O)O[C@H]2CC[C@]34C[C@]35CC[C@]3(C)[C@@H]([C@H](C)CCC=C(C)C)CC[C@@]3(C)[C@@H]5CC[C@H]4C2(C)C)ccc1O | 7.5 µM (active) | inactive | inactive | inactive | inactive | inactive |  | inactive | inactive | inactive | inactive | inactive | inactive | inactive | inactive | inactive |  | inactive
CCc1cc(SCc2sc(-c3ccc(C(F)(F)F)cc3)nc2CN2CCN(c3ccc(OC)cc3)CC2)ccc1OCC(=O)O | inactive | 9.69 µM (active) | 48.6 µM (active) | inactive |  | inactive | inactive | inactive | inactive | inactive | inactive | inactive | inactive | inactive | inactive | inactive | 19.3 µM (active) | 
CCCN(CCC)C(=O)C(CCC(=O)OCCCN1CCN(CCOC(=O)Cc2c(C)n(C(=O)c3ccc(Cl)cc3)c3ccc(OC)cc23)CC1)NC(=O)c1ccccc1 (stereo unspecified) | inactive | inactive | 26.6 µM (active) | inactive | inactive | inactive | inactive | inactive | inactive | inactive | inactive | inactive | inactive | inactive | inactive | inactive |  | 
CCCCCCCCCCCCCCCCCC[N+](C)(C)C | inactive | 61.3 µM (active) | 61.3 µM (active) |  | inactive | inactive |  | inactive | inactive | inactive | inactive | inactive | inactive | inactive | inactive | inactive | 48.7 µM (active) | 
Cc1ccc(O)c(C(C)(C)C)c1 | inactive | 54.4 µM (active) and inactive |  | 27.3 µM (active) and 54.5 µM (active) | inactive | inactive | inactive | inactive | inactive | inactive | inactive | inactive | inactive | inactive | inactive | inactive | 5.44 µM (active) and 27.3 µM (active) | inactive
